# Measurements as given in PMC7862700, “An all-to-all approach to the identification of sequence-specific readers for epigenetic DNA modifications on cytosine”.
# What was measured:
# Experiment in all cases: DAPPL (digital affinity profiling via proximity ligation, sequencing); 10 mM Tris-HCl pH 7.5, 50 mM NaCl, 1 mM DTT, 4% glycerol, room temperature, 30 min; GST-TFs on glutathione beads, 16-mer random dsDNA library, 0.1% formaldehyde crosslink after washing; high values mean tight binding
# FLI1 = target: T1, FLI1 (Homo sapiens, UniProt Q01543 1-452); settings: protein: recombinant; tags: N-terminal GST; dsDNA, one strand shown
# T1 sequence: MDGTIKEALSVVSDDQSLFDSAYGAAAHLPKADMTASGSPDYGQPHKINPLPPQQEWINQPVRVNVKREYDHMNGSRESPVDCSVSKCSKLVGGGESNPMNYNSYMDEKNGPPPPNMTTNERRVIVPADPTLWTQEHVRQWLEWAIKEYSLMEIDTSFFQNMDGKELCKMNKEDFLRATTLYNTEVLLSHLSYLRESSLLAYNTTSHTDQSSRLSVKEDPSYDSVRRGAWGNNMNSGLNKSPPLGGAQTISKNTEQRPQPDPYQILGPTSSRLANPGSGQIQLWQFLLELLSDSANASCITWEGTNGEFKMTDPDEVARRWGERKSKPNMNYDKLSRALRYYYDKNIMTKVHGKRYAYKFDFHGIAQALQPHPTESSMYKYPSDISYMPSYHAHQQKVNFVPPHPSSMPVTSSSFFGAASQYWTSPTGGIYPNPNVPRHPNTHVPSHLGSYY
# Method in brief: (§1)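 Pools were built from human transcription factors expressed in yeast as GST fusions, captured on glutathione beads and DNA-barcoded, along with a tag-only sample. Incubation with 200 nmole of a 16-mer random double-stranded DNA library lasted 30 min at room temperature in Tris/NaCl/DTT/glycerol buffer, and was followed by washing, 0.1% formaldehyde crosslinking, proximity ligation, PCR amplification and Illumina NextSeq500 sequencing. Binding signal is the quotient of each hexamer's read frequency for a factor and its frequency for the tag-only sample.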
# ELK1 = target: T2, ELK1 (Homo sapiens, UniProt P19419 1-428); settings: protein: recombinant; tags: N-terminal GST; dsDNA, one strand shown
# T2 sequence: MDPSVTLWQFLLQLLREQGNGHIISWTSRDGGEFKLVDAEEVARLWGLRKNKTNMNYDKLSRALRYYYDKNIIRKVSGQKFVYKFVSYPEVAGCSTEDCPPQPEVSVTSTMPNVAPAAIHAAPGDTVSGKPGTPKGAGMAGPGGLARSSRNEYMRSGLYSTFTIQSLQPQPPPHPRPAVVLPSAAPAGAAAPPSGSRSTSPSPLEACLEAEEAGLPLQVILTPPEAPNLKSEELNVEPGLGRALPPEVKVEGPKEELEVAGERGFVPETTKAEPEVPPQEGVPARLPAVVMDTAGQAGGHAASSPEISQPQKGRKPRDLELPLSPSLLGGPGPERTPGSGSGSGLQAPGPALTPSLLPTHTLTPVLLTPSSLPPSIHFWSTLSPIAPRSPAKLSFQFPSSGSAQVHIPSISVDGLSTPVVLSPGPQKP
# Method in brief: as §1
# GABPA = target: T3, GABPA (Homo sapiens, UniProt Q06546 1-454); settings: protein: recombinant; tags: N-terminal GST; dsDNA, one strand shown
# T3 sequence: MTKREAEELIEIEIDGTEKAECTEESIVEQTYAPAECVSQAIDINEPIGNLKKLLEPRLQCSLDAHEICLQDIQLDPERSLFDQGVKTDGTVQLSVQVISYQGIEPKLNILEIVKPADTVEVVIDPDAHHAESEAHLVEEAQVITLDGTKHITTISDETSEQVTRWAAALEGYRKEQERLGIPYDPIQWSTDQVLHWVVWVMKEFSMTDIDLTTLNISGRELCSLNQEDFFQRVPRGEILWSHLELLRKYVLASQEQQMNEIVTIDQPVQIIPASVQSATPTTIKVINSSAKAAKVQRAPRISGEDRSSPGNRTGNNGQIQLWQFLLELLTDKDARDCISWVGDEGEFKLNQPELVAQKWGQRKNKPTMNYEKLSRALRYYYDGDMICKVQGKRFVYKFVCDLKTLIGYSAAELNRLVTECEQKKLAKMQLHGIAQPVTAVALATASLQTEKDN
# Method in brief: as §1
# ERG = target: T4, ERG (Homo sapiens, UniProt P11308 1-479); settings: protein: recombinant; tags: N-terminal GST; dsDNA, one strand shown
# T4 sequence: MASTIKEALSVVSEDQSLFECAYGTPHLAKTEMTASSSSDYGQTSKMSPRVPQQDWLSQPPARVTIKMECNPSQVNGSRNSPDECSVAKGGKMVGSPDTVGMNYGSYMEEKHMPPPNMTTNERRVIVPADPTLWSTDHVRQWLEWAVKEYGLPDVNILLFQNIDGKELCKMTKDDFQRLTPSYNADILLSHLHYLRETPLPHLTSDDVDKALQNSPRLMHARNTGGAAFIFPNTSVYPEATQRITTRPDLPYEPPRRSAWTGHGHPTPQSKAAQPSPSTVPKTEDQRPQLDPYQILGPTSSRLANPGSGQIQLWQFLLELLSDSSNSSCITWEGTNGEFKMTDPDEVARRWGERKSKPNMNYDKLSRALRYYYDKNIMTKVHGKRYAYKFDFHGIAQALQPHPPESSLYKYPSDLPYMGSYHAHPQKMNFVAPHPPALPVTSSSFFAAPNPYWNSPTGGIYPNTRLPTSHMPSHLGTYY
# Method in brief: as §1
# ELF1 = ELF1 (Homo sapiens, UniProt P32519 1-619); settings: protein: recombinant; tags: N-terminal GST; dsDNA, one strand shown
# Method in brief: as §1
# EHF = target: T5, EHF (Homo sapiens, UniProt Q9NZC4 1-300); settings: protein: recombinant; tags: N-terminal GST; dsDNA, one strand shown
# T5 sequence: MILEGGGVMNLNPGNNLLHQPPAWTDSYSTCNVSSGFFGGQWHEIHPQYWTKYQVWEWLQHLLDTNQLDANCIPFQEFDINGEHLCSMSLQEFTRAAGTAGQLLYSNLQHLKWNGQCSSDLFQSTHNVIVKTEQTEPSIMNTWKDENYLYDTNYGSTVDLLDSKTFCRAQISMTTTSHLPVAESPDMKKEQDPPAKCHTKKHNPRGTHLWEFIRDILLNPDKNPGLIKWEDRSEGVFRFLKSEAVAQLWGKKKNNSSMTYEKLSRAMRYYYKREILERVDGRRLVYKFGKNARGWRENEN
# Method in brief: as §1
# SPI1 = SPI1 (Homo sapiens, UniProt P17947 1-270); settings: protein: recombinant; tags: N-terminal GST; dsDNA, one strand shown
# Method in brief: as §1
# SPIB = SPIB (Homo sapiens, UniProt Q01892 1-262); settings: protein: recombinant; tags: N-terminal GST; dsDNA, one strand shown
# Method in brief: as §1
# ELK3 = target: T6, ELK3 (Homo sapiens, UniProt P41970 1-407); settings: protein: recombinant; tags: N-terminal GST; dsDNA, one strand shown
# T6 sequence: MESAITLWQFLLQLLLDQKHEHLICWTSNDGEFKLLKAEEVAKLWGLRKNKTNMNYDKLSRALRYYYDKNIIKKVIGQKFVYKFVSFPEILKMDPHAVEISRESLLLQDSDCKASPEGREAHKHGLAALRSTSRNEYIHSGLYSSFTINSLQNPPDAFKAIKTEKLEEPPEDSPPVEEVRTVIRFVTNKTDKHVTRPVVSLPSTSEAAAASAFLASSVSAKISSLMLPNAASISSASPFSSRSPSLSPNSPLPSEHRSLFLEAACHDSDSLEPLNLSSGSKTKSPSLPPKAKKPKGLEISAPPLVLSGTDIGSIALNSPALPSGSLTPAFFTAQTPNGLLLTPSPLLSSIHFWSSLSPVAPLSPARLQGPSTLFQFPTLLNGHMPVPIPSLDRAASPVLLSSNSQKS
# Method in brief: as §1
# FEV = target: T7, FEV (Homo sapiens, UniProt Q99581 1-238); settings: protein: recombinant; tags: N-terminal GST; dsDNA, one strand shown
# T7 sequence: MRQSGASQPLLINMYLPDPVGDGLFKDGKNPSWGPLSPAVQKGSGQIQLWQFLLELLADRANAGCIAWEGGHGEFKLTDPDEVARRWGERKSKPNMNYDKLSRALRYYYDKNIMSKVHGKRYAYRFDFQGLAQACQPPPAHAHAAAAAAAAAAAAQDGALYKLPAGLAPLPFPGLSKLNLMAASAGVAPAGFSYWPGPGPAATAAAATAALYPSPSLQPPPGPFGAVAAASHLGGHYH
# Method in brief: as §1
# ETV5 = ETV5 (Homo sapiens, UniProt P41161 1-510); settings: protein: recombinant; tags: N-terminal GST; dsDNA, one strand shown
# Method in brief: as §1
# HSF1 = HSF1 (Homo sapiens, UniProt Q00613 1-529); settings: protein: recombinant; tags: N-terminal GST; chain copies: 3; dsDNA, one strand shown
# Method in brief: as §1
# SPIC = target: T8, SPIC (Homo sapiens, UniProt Q8N5J4 1-248); settings: protein: recombinant; tags: N-terminal GST; dsDNA, one strand shown
# T8 sequence: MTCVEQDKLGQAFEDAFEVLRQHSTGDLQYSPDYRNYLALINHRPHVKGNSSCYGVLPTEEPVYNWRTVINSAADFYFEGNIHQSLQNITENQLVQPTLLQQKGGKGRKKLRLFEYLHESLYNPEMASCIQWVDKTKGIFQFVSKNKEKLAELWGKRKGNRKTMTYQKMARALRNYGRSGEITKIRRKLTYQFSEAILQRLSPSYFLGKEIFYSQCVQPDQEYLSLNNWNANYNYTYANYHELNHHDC
# Method in brief: as §1
# ELF4 = ELF4 (Homo sapiens, UniProt Q99607 1-663); settings: protein: recombinant; tags: N-terminal GST; dsDNA, one strand shown
# Method in brief: as §1
# ELK4 = target: T9, ELK4 (Homo sapiens, UniProt P28324-2 1-405); settings: protein: recombinant; tags: N-terminal GST; dsDNA, one strand shown
# T9 sequence: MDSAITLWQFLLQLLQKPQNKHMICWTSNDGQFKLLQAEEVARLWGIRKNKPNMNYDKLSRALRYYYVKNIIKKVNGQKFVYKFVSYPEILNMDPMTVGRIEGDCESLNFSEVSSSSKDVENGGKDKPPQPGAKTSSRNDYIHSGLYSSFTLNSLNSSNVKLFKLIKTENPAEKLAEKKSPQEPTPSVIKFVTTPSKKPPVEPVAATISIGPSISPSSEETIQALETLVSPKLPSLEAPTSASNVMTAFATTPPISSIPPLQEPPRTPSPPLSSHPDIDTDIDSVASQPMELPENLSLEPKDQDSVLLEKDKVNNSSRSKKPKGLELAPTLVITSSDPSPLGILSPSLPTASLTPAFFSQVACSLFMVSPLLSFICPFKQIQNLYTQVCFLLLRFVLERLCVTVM
# Method in brief: as §1
# ETV2 = target: T10, ETV2 (Homo sapiens, UniProt O00321 1-342); settings: protein: recombinant; tags: N-terminal GST; dsDNA, one strand shown
# T10 sequence: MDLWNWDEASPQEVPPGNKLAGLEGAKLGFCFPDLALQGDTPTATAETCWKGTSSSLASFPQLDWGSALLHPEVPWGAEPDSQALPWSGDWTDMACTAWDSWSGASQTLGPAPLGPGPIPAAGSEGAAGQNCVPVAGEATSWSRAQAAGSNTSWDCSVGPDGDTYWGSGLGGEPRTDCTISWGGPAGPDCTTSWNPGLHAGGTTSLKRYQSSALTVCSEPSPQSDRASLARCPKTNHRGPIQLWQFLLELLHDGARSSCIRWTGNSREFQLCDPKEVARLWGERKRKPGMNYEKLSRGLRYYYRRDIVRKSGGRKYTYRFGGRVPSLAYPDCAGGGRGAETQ
# Method in brief: as §1
# ELF3 = target: T11, ELF3 (Homo sapiens, UniProt P78545 1-371); settings: protein: recombinant; tags: N-terminal GST; dsDNA, one strand shown
# T11 sequence: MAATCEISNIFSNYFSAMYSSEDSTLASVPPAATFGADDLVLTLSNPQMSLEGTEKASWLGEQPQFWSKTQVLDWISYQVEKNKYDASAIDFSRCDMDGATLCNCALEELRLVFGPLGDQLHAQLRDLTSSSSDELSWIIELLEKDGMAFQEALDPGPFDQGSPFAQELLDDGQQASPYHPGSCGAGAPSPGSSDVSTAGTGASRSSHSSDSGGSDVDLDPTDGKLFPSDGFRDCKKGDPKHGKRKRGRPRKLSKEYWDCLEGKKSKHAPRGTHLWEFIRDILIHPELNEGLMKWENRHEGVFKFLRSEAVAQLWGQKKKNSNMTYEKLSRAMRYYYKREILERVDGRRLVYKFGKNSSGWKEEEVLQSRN
# Method in brief: as §1
# CRX = CRX (Homo sapiens, UniProt O43186 1-299); settings: protein: recombinant; tags: N-terminal GST; dsDNA, one strand shown
# Method in brief: as §1
# ETV1 = ETV1 (Homo sapiens, UniProt P50549 1-477); settings: protein: recombinant; tags: N-terminal GST; dsDNA, one strand shown
# Method in brief: as §1
# Chain of CRX (O43186 whole entry): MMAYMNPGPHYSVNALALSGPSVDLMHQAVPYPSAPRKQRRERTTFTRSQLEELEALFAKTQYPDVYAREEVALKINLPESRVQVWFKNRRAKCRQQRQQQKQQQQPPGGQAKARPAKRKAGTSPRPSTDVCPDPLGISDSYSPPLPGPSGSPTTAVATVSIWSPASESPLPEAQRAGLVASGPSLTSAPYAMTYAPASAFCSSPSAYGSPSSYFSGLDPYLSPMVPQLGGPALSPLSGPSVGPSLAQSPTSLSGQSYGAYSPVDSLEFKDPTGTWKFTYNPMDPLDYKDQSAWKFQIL
# Chain of ELF4 (Q99607 whole entry): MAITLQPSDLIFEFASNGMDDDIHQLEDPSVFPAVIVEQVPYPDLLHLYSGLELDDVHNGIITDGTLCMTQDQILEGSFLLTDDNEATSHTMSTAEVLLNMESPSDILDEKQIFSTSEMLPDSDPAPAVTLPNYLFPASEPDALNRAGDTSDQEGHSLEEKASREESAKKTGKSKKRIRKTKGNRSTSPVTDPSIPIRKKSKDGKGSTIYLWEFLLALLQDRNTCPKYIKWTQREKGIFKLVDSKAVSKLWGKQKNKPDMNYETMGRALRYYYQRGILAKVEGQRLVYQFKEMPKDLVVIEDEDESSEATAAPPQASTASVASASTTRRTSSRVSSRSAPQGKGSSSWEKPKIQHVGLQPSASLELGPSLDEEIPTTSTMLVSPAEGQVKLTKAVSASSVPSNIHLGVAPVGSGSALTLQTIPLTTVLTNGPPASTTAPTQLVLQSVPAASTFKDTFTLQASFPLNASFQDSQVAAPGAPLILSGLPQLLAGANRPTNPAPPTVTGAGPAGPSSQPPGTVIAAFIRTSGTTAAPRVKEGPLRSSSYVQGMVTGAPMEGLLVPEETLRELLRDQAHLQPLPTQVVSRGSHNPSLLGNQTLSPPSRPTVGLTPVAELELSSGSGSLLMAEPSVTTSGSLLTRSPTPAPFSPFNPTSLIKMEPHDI
# Chain of ELF1 (P32519 whole entry): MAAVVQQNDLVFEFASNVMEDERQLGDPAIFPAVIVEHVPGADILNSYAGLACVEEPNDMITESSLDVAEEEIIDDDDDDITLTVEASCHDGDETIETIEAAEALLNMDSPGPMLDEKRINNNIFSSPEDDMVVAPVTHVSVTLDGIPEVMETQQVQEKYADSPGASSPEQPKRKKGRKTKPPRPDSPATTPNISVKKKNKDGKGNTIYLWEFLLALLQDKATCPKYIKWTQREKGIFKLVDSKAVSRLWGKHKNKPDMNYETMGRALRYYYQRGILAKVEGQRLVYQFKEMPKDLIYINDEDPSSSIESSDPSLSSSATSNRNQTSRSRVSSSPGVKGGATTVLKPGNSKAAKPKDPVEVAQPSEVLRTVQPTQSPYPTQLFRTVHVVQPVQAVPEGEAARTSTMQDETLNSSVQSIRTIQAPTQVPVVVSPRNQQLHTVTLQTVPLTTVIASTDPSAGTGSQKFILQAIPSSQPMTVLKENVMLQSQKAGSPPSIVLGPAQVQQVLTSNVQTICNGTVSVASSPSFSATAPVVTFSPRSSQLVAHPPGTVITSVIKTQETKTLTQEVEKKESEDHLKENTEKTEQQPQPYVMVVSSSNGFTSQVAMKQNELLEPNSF
# Chain of ETV1 (P50549 whole entry): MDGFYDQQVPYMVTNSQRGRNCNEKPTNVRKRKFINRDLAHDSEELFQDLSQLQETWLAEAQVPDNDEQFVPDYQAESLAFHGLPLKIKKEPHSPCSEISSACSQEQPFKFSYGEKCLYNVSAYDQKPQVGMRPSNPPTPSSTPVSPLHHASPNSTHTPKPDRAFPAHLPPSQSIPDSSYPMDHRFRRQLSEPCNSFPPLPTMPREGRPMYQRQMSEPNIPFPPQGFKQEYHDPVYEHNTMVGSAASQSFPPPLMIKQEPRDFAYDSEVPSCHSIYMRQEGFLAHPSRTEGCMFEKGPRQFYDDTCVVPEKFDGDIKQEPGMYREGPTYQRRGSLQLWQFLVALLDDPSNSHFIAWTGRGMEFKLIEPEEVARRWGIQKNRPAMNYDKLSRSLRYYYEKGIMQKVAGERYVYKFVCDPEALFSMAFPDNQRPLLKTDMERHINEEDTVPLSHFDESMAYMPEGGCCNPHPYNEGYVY
# Chain of ETV5 (P41161 whole entry): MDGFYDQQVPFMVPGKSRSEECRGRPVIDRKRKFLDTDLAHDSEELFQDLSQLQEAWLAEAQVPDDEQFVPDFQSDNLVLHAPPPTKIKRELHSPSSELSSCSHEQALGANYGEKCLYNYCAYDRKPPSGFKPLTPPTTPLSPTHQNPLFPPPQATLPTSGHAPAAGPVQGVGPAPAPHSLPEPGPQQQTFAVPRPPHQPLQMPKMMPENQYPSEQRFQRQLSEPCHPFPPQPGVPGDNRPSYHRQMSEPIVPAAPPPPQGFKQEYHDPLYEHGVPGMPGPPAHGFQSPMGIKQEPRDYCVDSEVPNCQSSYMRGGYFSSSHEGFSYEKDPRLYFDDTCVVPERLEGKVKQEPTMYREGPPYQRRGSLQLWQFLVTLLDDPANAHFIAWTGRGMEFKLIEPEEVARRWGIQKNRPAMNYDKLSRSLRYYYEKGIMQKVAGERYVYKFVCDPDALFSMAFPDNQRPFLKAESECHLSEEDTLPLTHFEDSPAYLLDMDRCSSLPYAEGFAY
# Chain of HSF1 (Q00613 whole entry): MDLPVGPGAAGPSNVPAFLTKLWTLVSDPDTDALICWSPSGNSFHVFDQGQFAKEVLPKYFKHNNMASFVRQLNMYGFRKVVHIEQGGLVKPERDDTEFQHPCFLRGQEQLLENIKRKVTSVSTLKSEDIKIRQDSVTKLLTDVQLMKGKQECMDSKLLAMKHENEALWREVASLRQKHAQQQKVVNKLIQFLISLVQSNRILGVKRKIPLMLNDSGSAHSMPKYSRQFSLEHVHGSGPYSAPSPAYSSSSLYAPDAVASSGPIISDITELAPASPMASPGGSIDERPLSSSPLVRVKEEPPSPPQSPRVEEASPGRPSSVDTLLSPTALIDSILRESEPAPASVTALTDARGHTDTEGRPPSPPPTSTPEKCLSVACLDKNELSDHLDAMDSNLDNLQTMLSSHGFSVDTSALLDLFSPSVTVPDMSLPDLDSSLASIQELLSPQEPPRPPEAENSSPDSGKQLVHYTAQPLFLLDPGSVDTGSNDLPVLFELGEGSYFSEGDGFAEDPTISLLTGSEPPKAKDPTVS
# Chain of SPIB (Q01892 whole entry): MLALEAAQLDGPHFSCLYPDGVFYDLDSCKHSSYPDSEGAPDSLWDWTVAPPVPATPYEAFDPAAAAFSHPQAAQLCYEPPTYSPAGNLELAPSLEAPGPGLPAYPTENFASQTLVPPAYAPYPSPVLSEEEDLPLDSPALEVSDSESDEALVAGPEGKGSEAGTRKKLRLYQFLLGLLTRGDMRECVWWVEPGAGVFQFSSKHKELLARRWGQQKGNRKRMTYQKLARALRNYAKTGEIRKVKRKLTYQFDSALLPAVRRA
sequence,measurement,setting,value
TATTGC,binding signal,FLI1,"1.39 fold enrichment (6-mer frequency, TF over GST control)"
same,binding signal,ELK1,"1.33 fold enrichment (6-mer frequency, TF over GST control)"
same,binding signal,GABPA,"1.44 fold enrichment (6-mer frequency, TF over GST control)"
same,binding signal,ERG,"1.31 fold enrichment (6-mer frequency, TF over GST control)"
same,binding signal,ELF1,"1.41 fold enrichment (6-mer frequency, TF over GST control)"
same,binding signal,EHF,"1.3 fold enrichment (6-mer frequency, TF over GST control)"
same,binding signal,SPI1,"1.32 fold enrichment (6-mer frequency, TF over GST control)"
same,binding signal,SPIB,"1.37 fold enrichment (6-mer frequency, TF over GST control)"
same,binding signal,ELK3,"1.3 fold enrichment (6-mer frequency, TF over GST control)"
same,binding signal,FEV,"1.33 fold enrichment (6-mer frequency, TF over GST control)"
same,binding signal,ETV5,"1.34 fold enrichment (6-mer frequency, TF over GST control)"
same,binding signal,HSF1,"1.21 fold enrichment (6-mer frequency, TF over GST control)"
same,binding signal,SPIC,"1.5 fold enrichment (6-mer frequency, TF over GST control)"
same,binding signal,ELF4,"1.41 fold enrichment (6-mer frequency, TF over GST control)"
same,binding signal,ELK4,"1.29 fold enrichment (6-mer frequency, TF over GST control)"
same,binding signal,ETV2,"1.22 fold enrichment (6-mer frequency, TF over GST control)"
same,binding signal,ELF3,"1.2 fold enrichment (6-mer frequency, TF over GST control)"
same,binding signal,CRX,"1.47 fold enrichment (6-mer frequency, TF over GST control)"
same,binding signal,ETV1,"1.45 fold enrichment (6-mer frequency, TF over GST control)"
